Compounds without any hit were thinned out: in the full panel of roughly 83,000, 20% have a hit.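 The test compound was applied at a single concentration to cells in 96-well plates for 48 hours, and percent growth was recorded.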 A number with no mark means an inactive call. Active and inactive are the calls of the source. Rule for the calls: active = growth percent below 10; inactive = the rest.
Test system: HL-60(TB) leukemia
Assay: NCI-60 one-dose screen, 48 h (100 = growth as untreated, 0 = no growth, -100 = all killed)
Conditions: 10 µM unless noted

Question: With `CC/C=C\C[C@H](O)C/C=C1/C(=O)C=C[C@@]1(C)C/C=C\CCCC(=O)OC` as the compound, how does the growth read?
Answer: Its growth is 98.9%.

Question: How did the growth turn out when `CCCCCCCCN(CCCCCCCC)CCCCCCNc1cc(OC)cc2cccnc12` was run?
Answer: The growth was 83.6%.

Question: `S=c1ssnc1-c1cccs1` was tested. Which growth did it give?
Answer: Its growth is 95.1%.

Question: `CC(C)n1cc(C2=C(c3cccc4ccccc34)C(=O)NC2=O)c2cc(Br)ccc21` was tested. Which growth did it give?
Answer: The growth was 54.1%.

Question: Which growth does the source give for `CCCCCCCCCCCCCCCC[N+](C)(CCO)Cc1cnc[nH]1` (stereo not given) here?
Answer: Its growth is -80.6% (active).

Question: Which growth does the source give for `CC1CCC(C(C)C)C(NN)C1` (stereo not given) here?
Answer: The growth was 70.2%.

Question: With `N=C(N)c1ccc(-c2ccc(-c3ccc(Cl)c(Cl)c3)o2)nc1` as the compound, how does the growth read?
Answer: Its growth is 15.1%.

Question: With `Oc1cccc2c1NCCC2` as the compound, how does the growth read?
Answer: The growth was 7.84% (active).

Question: For `COc1ccc(C2CC(c3ccc(-c4ccccc4)cc3)=NN2c2ccc(S(N)(=O)=O)cc2)cc1` (stereo not given), which growth is on record?
Answer: Its growth is 69.4%.

Question: How did the growth turn out when `C=C1C(=O)O[C@H]2[C@H]1CC/C(COC(=O)/C=C\C(=O)NCc1ccc(Cn3c(=O)sn(CCI)c3=O)cc1)=C\CC[C@@]1(C)O[C@@H]21` was run?
Answer: The growth was -34.7% (active).

Question: Which growth does the source give for `COc1ccc(/C=N/Nc2cc(=O)[nH]c3ccc(C)cc23)cc1` here?
Answer: The growth was 94.2%.

Question: `O=C(O)c1cn(C2CC2)c2cc(N3CCN(C(=O)Nc4nc(-c5ccc(Cl)cc5)cs4)CC3)c(F)cc2c1=O` was tested. Which growth did it give?
Answer: Its growth is -26.2% (active).

Question: For `Cc1cc(Cl)ccc1NC(=O)/C(Cl)=C1/Sc2ccccc2NC1=O`, which growth is on record?
Answer: Its growth is 93.1%.

Question: Which growth does the source give for `CC(N)C(Cc1ccc(Cl)cc1)c1ccc(Cl)cc1` (stereo not given) here?
Answer: Its growth is 25.9%.

Question: Which growth does the source give for `COc1cc(-c2nc3sccn3c2-c2ccnc(NCCNS(=O)(=O)c3ccc(Cl)cc3)n2)ccc1F` here?
Answer: The growth was 9.59% (active).

Question: Which growth does the source give for `Cc1ccc(NC(=O)Nc2nc3ccccc3s2)cc1NC(=O)Nc1nc2ccccc2s1` here?
Answer: Its growth is 106%.

Question: How did the growth turn out when `COc1cc(/C=C/C(=O)c2cccc(-n3cc(-c4ccccc4)[nH]c3=O)c2)cc(OC)c1OC` was run?
Answer: The growth was -5.55% (active).

Question: `CC1(C)CC[C@]2(C(=O)Nc3ccccn3)CC[C@]3(C)C(=CC[C@@H]4[C@@]5(C)C/C(=C/c6cccnc6)C(=O)C(C)(C)[C@@H]5CC[C@]43C)[C@H]2C1` was tested. Which growth did it give?
Answer: Its growth is 1.84% (active).

Question: `Cc1c(-c2ccccc2)[nH]c2ccccc12` was tested. Which growth did it give?
Answer: Its growth is 106%.

Question: For `NC(CSC(c1ccccc1)(c1ccccc1)c1ccc(F)cc1)C(=O)O` (stereo not given), which growth is on record?
Answer: Its growth is -39.2% (active).

Question: With `Cc1ccccc1Nc1cc(O)c2c(=O)cc(-c3ccccc3)oc2c1` as the compound, how does the growth read?
Answer: Its growth is 8.58% (active).

Question: With `Cc1ccc(NC(=O)c2cc(NCc3cc(O)ccc3O)ccc2O)cc1` as the compound, how does the growth read?
Answer: The growth was 16.1%.

Question: `Cc1ccc(S(=O)(=O)N/N=C\c2cc(Cl)ccc2O)cc1` was tested. Which growth did it give?
Answer: The growth was 91.7%.

Question: With `COc1cc2nc(Cl)nc(Nc3cccc(C(=O)/C=C/c4ccc(F)cc4)c3)c2cc1OC` as the compound, how does the growth read?
Answer: Its growth is 62.1%.

Question: `NC(=O)CC1(O)C=C(Br)C(=O)C(Br)=C1` was tested. Which growth did it give?
Answer: The growth was -27.9% (active).

Question: With `O=C1C(=O)c2c(nc3ccc(Cl)cn23)-c2ccccc21` as the compound, how does the growth read?
Answer: Its growth is -79.7% (active).

Question: Which growth does the source give for `Cc1oc(-c2ccc(Cl)cc2)nc1C1=NN(C(=O)c2ccncc2)C(c2ccccc2)C1` (stereo not given) here?
Answer: Its growth is 97.7%.

Question: With `COc1cccc(-c2ccc3c(c2)C2CCN(Cc4ccccc4)C3C2)c1` (stereo not given) as the compound, how does the growth read?
Answer: Its growth is 46.2%.

Question: With `CCN(CC)c1ccc2cc(C(Nc3ccc(Cl)cc3)c3nnnn3C(C)(C)C)c(=O)oc2c1` (stereo not given) as the compound, how does the growth read?
Answer: The growth was 96%.

Question: How did the growth turn out when `COc1cc2nccc(Oc3ccc(NC(=O)C4(C(=O)Nc5ccc(F)cc5)CC4)cc3)c2cc1OC(=O)c1ccc(N)cc1` was run?
Answer: The growth was -43.9% (active).

Question: With `COc1cccc(/C=N/N=C(N)N)c1` as the compound, how does the growth read?
Answer: The growth was 122%.

Question: For `C/C(=N\Nc1cccc(Cl)n1)c1ccccn1`, which growth is on record?
Answer: The growth was -9.92% (active).

Question: `CC(C)c1ccc(C(=O)Nc2nc3ccc(O)c(CN(C)C)c3s2)cc1` was tested. Which growth did it give?
Answer: The growth was 76.8%.

Question: With `O=C(O)/C=C\C(=O)N1C/C(=C\c2ccccc2Cl)C(=O)/C(=C/c2ccccc2Cl)C1` as the compound, how does the growth read?
Answer: Its growth is -3.51% (active).

Question: Which growth does the source give for `N#Cc1nc(-c2ccc(Cl)cc2)oc1S(=O)(=O)N1CCN(c2ccc(F)cc2)CC1` here?
Answer: Its growth is 66.3%.

Question: For `CC(=O)[C@H]1CC[C@H]2[C@@H]3CC[C@@H]4CC=C(C=O)C[C@]4(C)[C@H]3CC[C@]12C`, which growth is on record?
Answer: Its growth is 78.2%.

Question: Which growth does the source give for `CN1CCN(Cc2ccc(NC(=O)c3[nH]ncc3Nc3ccnc4ccsc34)cc2)CC1` here?
Answer: Its growth is -17.8% (active).

Question: How did the growth turn out when `O=C(CSc1nnc(-c2ccccc2)o1)Nc1ccc(C(=O)/C=C/c2ccccc2)cc1` was run?
Answer: The growth was 71%.

Question: Which growth does the source give for `CCOc1cc2ncc(C#N)c(Nc3ccc(OCc4cccc(F)c4)c(Cl)c3)c2cc1NC(=O)CC1CCSS1` (stereo not given) here?
Answer: Its growth is 54.8%.

Question: For `COC(=O)[C@]12CC[C@@H](C)[C@H](C)[C@@H]1C1=CC[C@@H]3[C@@]4(C)C(C=O)=C[C@@](C)(COS(C)(=O)=O)C4[C@H](O)C[C@@]3(C)[C@]1(C)CC2` (stereo not given in full), which growth is on record?
Answer: Its growth is -34.4% (active).

From PubChem BioAssay (NCI)
